# Measurements reported in PubChem BioAssay (Tox21).
# “And” between values parts separate entries of the source, which are not always exact repeats. Equal entries are not always repeated. Inconclusive results are not listed. A call without a number means that no potency is given here. The source made the active and inactive calls. The call rests on the fitted dose curve; in most records, active means well fitted cell-killing curve with a large enough effect in the repeat runs; inconclusive means weak or mixed curves; inactive means flat fitted curve, though single readings scatter.
# Experiment: qHTS RealTime-Glo MT Cell Viability Assay in HepG2 cells - 32 hour (AID 1224877); further: nearly all actives have a fitted effect of over 55% in size
# Settings: RealTime-Glo luminescence; series mostly up to 76.8 µM
# From the text: U.S. Tox21 Program National Center for Advancing Translational Sciences [NCATS] NIH Chemical Genomics Center [NCGC] U.S. Environmental Protection Agency [EPA] National Institutes of Environmental Health Sciences [NIEHS] National Toxicology Program [NTP] U.S. Food and Drug Administration [FDA] Tox21 Assay Overview: Measure of cell viability is critical in the cell-base assay. Analysis of cell viability is necessary for the characterization of cell responses to cytotoxic drugs and environmental stress. A RealTime-Glo MT Cell Viability Assay to monitor cell viability in real time of continues cell culture during 40 hours of compound treatment was used to screen Tox21 10K library compounds in HepG2 cells. The RealTime-Glo MT Cell Viability Assay is a nonlytic, homogeneous, bioluminescent method to measure cell viability in real time using a simple, plate-based method. The assay involves adding NanoLuc luciferase and a cell-permeant prosubstrate to cells in culture. Viable cells reduce the proprietary prosubstrate to generate a substrate for NanoLuc luciferase. This substrate diffuses from cells into the surrounding culture medium, where it is rapidly used by the NanoLuc Enzyme to produce a luminescent signal. The signal correlates with the number of viable cells, making the assay well suited for cytotoxicity studies.
# Tox21 Assay Protocol Summary: The mixture of HepG2 cell suspension and reagents were dispensed at 600cells/6 ul/well in 1536-well tissue culture treated black solid bottom plates using a Multidrop dispenser. After the assay plates were incubated at a 37 C/5% CO2 incubator for 5 hours, 23 nL of compounds dissolved in DMSO, positive and negative controls was transferred to the assay plate by a pintool work station. The plates were incubated at 37 C for 40 hours. The luminescence intensity were measured at 0h, 8h, 16h, 24h, 32h and 40h time points using ViewLux plate reader during compound treatment.
# Potency means the concentration at half of the fitted maximal effect.
SMILES,Potency,"activity change, negative = cytotoxic"
CCc1c(C(=O)O)c(=O)cnn1-c1ccc(Cl)cc1,inactive,
CCCCCCCC/C=C/CCCOC(C)=O,inactive,
CC(=O)Oc1ccc(C2(c3ccc(OC(C)=O)cc3)Oc3ccccc3NC2=O)cc1,inactive,
CCCCCCCC/C=C\CCCCCCCC(=O)NCc1ccc(O)c(OC)c1,inactive,
CN(Cc1cc(Br)cc(Br)c1N)C1CCCCC1,inactive,
CCN=c1cc2oc3cc(NCC)c(C)cc3c(-c3ccccc3C(=O)OCC)c-2cc1C,43.5 µM (active) and 21.9 µM (active),
C(=C/c1ccccc1)/c1ccccc1,inactive,
N#CSCSc1nc2ccccc2s1,30.9 µM (active),
Oc1ccc(-c2ccc(O)cc2)cc1,inactive,
CCOCN(C(=O)CS(=O)(=O)O)c1c(C)cccc1CC,inactive,
CN1[C@@H]2CC[C@@H]1CC(OC(=O)C(CO)c1ccccc1)C2 (stereo not given in full),inactive,
CCCCCCCC/C=C\CCCCCCCC(=O)N(C)CC(=O)O,inactive,
C1CC(COCC2CO2)CCC1COCC1CO1 (stereo not given),inactive,
CC1(C)C(=O)N(CO)C(=O)N1CO,inactive,
Oc1cc2ccccc2cc1O,inactive,
CCC(C)C(=O)OC (stereo not given),inactive,
C[C@H]1O[C@@H](O[C@H]2[C@@H](O)C[C@H](O[C@H]3[C@@H](O)C[C@H](O[C@H]4CC[C@@]5(C)[C@H](CC[C@@H]6[C@@H]5C[C@@H](O)[C@]5(C)[C@@H](C7=CC(=O)OC7)CC[C@]65O)C4)O[C@@H]3C)O[C@@H]2C)C[C@H](O)[C@@H]1O,inactive,
CC(=O)O[C@@H]1C[C@@H]2CC[C@@]1(C)C2(C)C,inactive,
O=S(O)O,,4.15% [at 15.8 µM] (inactive)
CCOC(=O)COc1ccc(C)cc1,inactive,

SMILES,Potency,"activity change, negative = cytotoxic"
O=C1c2c(O)ccc(O)c2C(=O)c2c(NCCNCCO)ccc(NCCNCCO)c21,8.49 µM (active),
C/C=C/CO,inactive,
Nc1cc(Cl)c([N+](=O)[O-])cc1O,inactive,
CC(C)c1ccc(O)c(C(C)C)c1,inactive,
CC(C)CCOCCC(C)C,inactive,
CCCCN(C)C,inactive,
NC(=O)C(=O)N/N=C/c1ccc([N+](=O)[O-])o1,inactive,
CCCC(=O)OCC(COC(=O)CCC)OC(=O)CCC,inactive,
COc1ccccc1OCCNCC(O)COc1cccc2[nH]c3ccccc3c12 (stereo not given),23.9 µM (active),
Cc1c(-c2ccc(O)cc2)n(Cc2ccc(OCCN3CCCCCC3)cc2)c2ccc(O)cc12,9.52 µM (active),
CCCCCCCCCCCCOC(=O)c1cc(O)c(O)c(O)c1,54.7 µM (active) and 49 µM (active),
Clc1cc(Cl)c(-c2c(Cl)c(Cl)cc(Cl)c2Cl)cc1Cl,inactive,
O=C(O)CCCCCCC(=O)O,inactive,
CCc1cccc(CC)c1N(COC)C(=O)CS(=O)(=O)O,inactive,
OCCN1CN(CCO)CN(CCO)C1,inactive,
Cc1occc1SSc1ccoc1C,inactive,
O=C(O)CCn1c2c(c3ccccc31)C[C@H](NS(=O)(=O)c1ccc(F)cc1)CC2,inactive,
NCCCCCCNCCCCCCN,inactive,
CC(=O)C=O,inactive,
CCCCOC(=O)C(C)CC (stereo not given),inactive,
